Test results as given in PubChem BioAssay (NCATS).
Records with an inconclusive call do not appear. Active and inactive are the calls of the source. The call rests on the fitted dose curve; in most records, active means well fitted cell-killing curve with a large enough effect; inconclusive means small, poorly fitted or top-dose-only effect, or effect the other way; inactive means no such curve, though single readings can be large or run the other way.

assay: Quantitative High-Throughput drug screen in 47 multiple myeloma cell lines against the NCATS MIPE library collection: KMS34_JCRB cell viability assay (AID 1918985); conditions: KMS34 myeloma viability, CellTiter-Glo ATP luminescence, 48 h; series mostly up to 45.8 µM; viability, percent of control: at the top concentration; further: nearly all actives have a fitted effect of over 40% in size
Excerpt: PI: Beverly A. Mock Ph.D.
Laboratory of Cancer Biology and Genetics,
Center for Cancer Research, National Cancer Institute,
National Institute of Health, Bethesda, Maryland
Drug resistance and disease progression are common in multiple myeloma (MM) patients, underscoring the need for new therapeutic combinations. […] We hypothesized that effective combinations would reduce MYC expression and enhance p16 activity. […] These preclinical data identify potentially useful drug combinations for evaluation in drug-resistant MM and reveal potential mechanisms of combined drug sensitivity.
Described herein is the primary MIPE qHTS used to cherrypick compounds. Validated compounds were then further tested for potential synergistic activiy.
[1] Peat TJ, Gaikwad SM, Dubois W, Gyabaah-Kessie N, Zhang S, Gorjifard S, Phyo Z, Andres M, Hughitt VK, Simpson RM, Miller MA, Girvin AT, Taylor A, Williams D, D'Antonio N, Zhang Y, Rajagopalan A, Flietner E, Wilson K, Zhang X, Shinn P, Klumpp-Thomas C, McKnight C, Itkin Z, Chen L, Kazandijian D, Zhang J, Michalowski AM, Simmons JK, Keats J, Thomas CJ, Mock BA. Drug combinations identified by high-throughput screening promote cell cycle transition and upregulate Smad pathways in myeloma. Cancer Lett. 2023 Aug 1;568:216284. doi: 10.1016/j.canlet.2023.216284. Epub 2023 Jun 24. PMID: 37356470; PMCID: PMC10408729.
SEQUENCE No. (e.g., 1, 2, 3, etc.); […] (e.g., Cells, Incubation, Reagent, etc.); VALUE and DESCRIPTION.
1; Cells; 5 uL; white, solid bottom 1536-well Greiner assay plate.
2; Compounds; 23 nL; Kalypsis pin tool (Wako USA) equipped with a 1536-well pin head to transfer to the assay plates.
3; Incubation; 48 hours; 37C incubation.
4; Reagent;5uL; CellTiter Glo (Promega).
5; Detector; 425V; Luminescence; Viewlux PerkinElmer.
NOTES (numbers refer to Sequence numbers above)
1. The cell-based screening methods employed in this study were like those previously published. Briefly, the corresponding myeloma cell lines were screened in 1,536-well plates with 500 cells, 5-uL per well for inhibition of cell viability (assessed by measuring ATP levels with CellTiterGlo).
2. NCATS MIPE 4.0 library of approved and investigational drugs were added using the Kalypsis pin tool. Wells treated with DMSO only for 100% viability and media only for 0% viability were used as controls.
3. The assay plates were covered and incubated for 48 hours in a 37C, 5% CO2 incubator with controlled humidity.
4. After 48 hours, CellTilter-GloTM luminescent substrate mix (Promega) reagent was added to the assay plate and plates we incubated for 5 min at room temperature.
5. Signal was measured as median relative luminescence units on a ViewLux (PerkinElmer) multiplate reader.
[1] Heske CM, Davis MI, Baumgart JT, Wilson K, Gormally MV, Chen L, Zhang X, Ceribelli M, Duveau DY, Guha R, Ferrer M, Arnaldez FI, Ji J, Tran HL, Zhang Y, Mendoza A, Helman LJ, Thomas CJ. Matrix Screen Identifies Synergistic Combination of PARP Inhibitors and Nicotinamide Phosphoribosyltransferase (NAMPT) Inhibitors in Ewing Sarcoma. Clin Cancer Res. 2017 Dec 1;23(23):7301-7311. doi: 10.1158/1078-0432.CCR-17-1121. Epub 2017 Sep 12. PMID: 28899971; PMCID: PMC6636827.
Potency means the concentration at half of the fitted maximal effect.

| SMILES | viability, percent of control | Potency |
| --- | --- | --- |
| CC(C)(O)C(=O)Nc1ccc([N+](=O)[O-])c(C(F)(F)F)c1 | 108% (inactive) | – |
| O=C1C=CC[C@@H]2[C@H]3CCCN4CCC[C@@H](CN12)[C@@H]34 | 98.4% (inactive) | – |
| O=C(NCC1CCOCC1)c1cnc(Nc2ccc(Cl)cc2Cl)nc1C(F)(F)F | 77.1% (inactive) | – |
| CCCC[N+]1(C)[C@H]2CC(OC(=O)[C@H](CO)c3ccccc3)C[C@H]1[C@H]1O[C@H]12 (stereo not given in full) | 115% (inactive) | – |
| C[C@]12CC[C@H]3[C@@H](CCC4=CC(=O)CC[C@@]43C)[C@H]1CC[C@H]2O | 91.2% (inactive) | – |
| CN(C)NC(=O)CCC(=O)O | 73.3% (inactive) | – |
| NC1=NC(=O)N2CC12 (stereo not given) | 88.8% (inactive) | – |
| C=CCON=C(C[C@H]1O[C@@H]2O[C@]3(C)CC[C@@H]4[C@H](C)CC[C@@H]([C@H]1C)[C@@]24OO3)[C@H]1O[C@@H]2O[C@]3(C)CC[C@H]4[C@H](C)CC[C@@H]([C@@H]1C)[C@@]24OO3 | – | 264 nM (active) |
| CC(C)[C@]12O[C@@H]1[C@@H]1O[C@]13[C@]1(O[C@H]1C[C@@H]1C4=C(CC[C@@]13C)C(=O)OC4)[C@H]2O | 2.06% (inactive) | – |
| O=C(Nc1ccncc1)C(=O)c1cn(Cc2ccc(Cl)cc2)c2ccccc12 | – | 46.9 nM (active) |
| C[C@@]12OC(=O)[C@]1([C@@H](O)[C@@H]1C=CCCC1)NC(=O)[C@H]2CCCl | – | 10.5 nM (active) |
| COC(=O)[C@@H](N)CCCN=C(N)N[N+](=O)[O-] | 107% (inactive) | – |
| COc1ccc(N(C(=O)Oc2c(C)cccc2C)c2ccnc(Nc3ccc(N4CCN(C)CC4)cc3)n2)c(OC)c1 | – | 1050 nM (active) |
| C#CC1(O)CCC2C3CCC4=CC(=O)CCC4(C)C3CCC21C (stereo not given) | 116% (inactive) | – |
| N#C[C@H](O[C@@H]1O[C@H](CO[C@@H]2O[C@H](CO)[C@H](O)[C@H](O)[C@H]2O)[C@H](O)[C@H](O)[C@H]1O)c1ccccc1 | – | 8330 nM (active) |
| Cc1ccccc1-n1c(Cn2cnc3c(N)ncnc32)nc2cccc(C)c2c1=O | – | 148 nM (active) |
| CN(C)[C@@H]1C(=O)C(C(N)=O)=C(O)[C@@]2(O)C(=O)C3=C(O)c4c(O)cccc4[C@@](C)(O)[C@H]3[C@H](O)[C@@H]12 | – | 3720 nM (active) |
| c1ccc2c(CN3CCNCC3)cccc2c1 | 116% (inactive) | – |
| C[C@]12CCC(=O)C(O)=C1CC[C@@H]1[C@H]3CCC(=O)[C@@]3(C)CC[C@@H]12 | 102% (inactive) | – |
| Cc1[nH]nc2ccc(-c3cncc(OC[C@@H](N)Cc4c[nH]c5ccccc45)c3)cc12 | – | 1320 nM (active) |

| SMILES | viability, percent of control | Potency |
| --- | --- | --- |
| N=c1c2c(-c3ccccc3)c(-c3ccccc3)n(Cc3ccccc3)c2ncn1C1CCC(O)CC1 (stereo not given) | – | 13200 nM (active) |
| CC(C)N(CCNC(=O)CN1CCCC1=O)C(C)C | 107% (inactive) | – |
| C1=C2CCCN[C@H]2[C@@H]2C[C@H]1[C@@H]1CCCCN1C2 | 107% (inactive) | – |
| CCOC(=O)Nc1ccc(NCc2ccc(F)cc2)cc1N | 115% (inactive) | – |
| CC[C@@H]1[C@@H](C)O[C@@](O)([C@@H](C)[C@H](O)[C@H](C)[C@H]2OC(=O)C=CC=C[C@@H](C)[C@@H]([C@@H](C)[C@@H](O)[C@H](C)[C@@]3(O)C[C@H](O[C@H]4C[C@H](O)[C@H](O)[C@H](C)O4)[C@H](CC)[C@@H](C)O3)OC(=O)C=CC=C[C@@H]2C)C[C@H]1O[C@H]1C[C@H](O)[C@H](O)[C@H](C)O1 | – | 935 nM (active) |
| CC(C)(C)[C@]1(O)C[C@@H]2OC(=O)C[C@@]23C(=O)O[C@@H]2OC(=O)[C@H](O)C213 (stereo not given in full) | 98% (inactive) | – |
| CN1CCN(c2ccc([N+](=O)[O-])c3no[n+]([O-])c23)CC1 | – | 14800 nM (active) |
| C[C@H]1CCCC=CC2C[C@H](O)C[C@@H]2[C@H](O)C=CC(=O)O1 (stereo not given in full) | 4.26% (inactive) | – |
| COc1cc([C@@H]2c3cc4c(cc3[C@@H](O)C3COC(=O)C32)OCO4)cc(OC)c1O (stereo not given in full) | – | 18.7 nM (active) |
| COCC1(CO)C(=O)C2CCN1CC2 (stereo not given) | – | 590 nM (active) |
| CC(=O)O[C@@]12CO[C@H]1C[C@H](O)[C@@]1(C)C(=O)[C@H](O)C3=C(C)[C@@H](O)C[C@@](O)([C@@H](OC(=O)c4ccccc4)[C@@H]21)C3(C)C | – | 3720 nM (active) |
| Cc1c(N)nc([C@H](CC(N)=O)NC[C@@H](N)C(N)=O)nc1C(=O)N[C@H](C(=O)N[C@@H](C)[C@H](O)[C@@H](C)C(=O)N[C@@H](C(=O)NCCc1nc(-c2nc(C(=O)NCCC[S+](C)C)cs2)cs1)[C@@H](C)O)C(O[C@H]1O[C@H](CO)[C@H](O)[C@@H](O)[C@@H]1O[C@H]1O[C@H](CO)[C@@H](O)[C@H](OC(N)=O)[C@H]1O)c1cnc[nH]1 (stereo not given in full) | – | 264 nM (active) |
| CN1[C@H]2CC(O)C[C@H]1[C@H]1O[C@H]12 (stereo not given in full) | – | 18700 nM (active) |
| C[C@@H]1CC[C@H]2[C@@H](C)C(=O)O[C@@H]3O[C@@]4(C)CC[C@H]1[C@]32OO4 | – | 2960 nM (active) |
| CC[C@@]1(O)C(=O)OCc2c1cc1n(c2=O)Cc2cc3ccccc3nc2-1 | – | 209 nM (active) |
| COc1ccc2c(c[n+](C)c3c4cc5c(cc4ccc23)OCO5)c1OC | – | 4180 nM (active) |
| C#C[C@]1(O)C=C[C@@H]2[C@@H]3CCC4=CC(=O)CC[C@@H]4[C@H]3CC[C@@]21CC | 88.3% (inactive) | – |
| O=C(N[C@H]1CN2CCC1CC2)c1ccc(Cl)cc1 | 105% (inactive) | – |
| CCC(=O)OC1CCC2C3CCC4=CC(=O)CC[C@@]4(C)C3CC[C@]12C (stereo not given in full) | 112% (inactive) | – |
| O=c1[nH]c2ccc(Cl)cc2c(N[C@@H]2CN3CCC2CC3)c1-c1nc2ccccc2[nH]1 | – | 74.3 nM (active) |
